# Test results published in PubChem BioAssay.
# Values joined by “and” are separate entries in the source; they are usually repeats but may differ in a detail not shown here. Equal values may be shown once. Active and inactive are the calls of the source.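 Rule for the calls, unless noted: active = z-score of at least 1.8 in each of two replicates, scored against plate mean and spread of sample wells; inactive = the rest.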
# Legend:
# [1] = liver-stage malaria parasite growth inhibition, primary screen, cell-based, HepG2, luciferase luminescence, HepG2 viability (AID 624349; in the data active = parasite load remaining mostly below about 12%, no sharp cut-off; inactive = mostly above about 10%;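 note: 100% = mean of DMSO negative control wells on the same plate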); conditions: P. berghei liver stage in HepG2, luciferase luminescence, concentration not given here; parasite load remaining: stronger effect = lower value; viability: measured here: HepG2 viability without parasites
# [2] = stimulators of nuclear beta-catenin in C2C12, primary screen, imaging, WNT3A-conditioned medium, mouse C2C12, NPC library (AID 1117326; in the data active = nuclear beta-catenin stimulation mostly above about 4.2%, no sharp cut-off; inactive = mostly below about 10%); conditions: stronger effect = higher value
# [3] = stimulators of insulin release from INS-1E, primary screen, cell-based, 5 mM glucose, NPC library (AID 1117329;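 active = compound raises insulin release from rat beta cells at 5 mM glucose, no numeric limit stated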); conditions: rat INS-1E insulin secretion, at 10 µM, stronger effect = higher value
# [4] = growth inhibition of GSK3B-pretreated HCT116 cells – cell-based, CellTiter-Glo, 0.2 to 20 µM (AID 1117336;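 active = compounds lowering colon cancer cell viability after pretreatment blocking the GSK3B kinase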); conditions: HCT116 viability after GSK3B inhibitor, at 20 µM, stronger effect = higher value
# [5] = inhibition of endothelial tube formation, primary screen, imaging, VEGF stimulated, CD31 staining, tube area, NPC library (AID 1117340;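 active = compound that reduces growth-factor-driven endothelial tube area in a mixed cell culture, no cutoff stated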); conditions: VEGF-stimulated ADSC/ECFC co-culture, at 10 µM, stronger effect = higher value
# [6] = glucagon-like peptide 1 release enhancers, primary assay, NCI-H716 cell line, NPC library (AID 1117341;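 active = compound raises GLP1 secretion from the human gut endocrine cells, with no numeric limit stated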); conditions: NCI-H716 cells, at 10 µM, stronger effect = higher value
# [7] = HCT116 colon cancer cell growth inhibition, primary screen, CellTiter-Glo luminescence, NPC library (AID 1117342;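 active = compounds that lower survival of HCT116 colon cancer cells in the luminescence readout, no numeric limit stated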); conditions: at 20 µM (top of the series)
# [8] = CellTiter-Glo luminescent readout of SW480 viability loss, NPC library primary (AID 1117343;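 active = compounds that lower viability of the colon cancer cells in the luminescence readout, with no numeric limit stated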); conditions: CellTiter-Glo luminescence; at 20 µM (top of the series)
# [9] = decreased DLD-1 cellular survival, CellTiter-Glo luminescent readout, NPC compound collection, primary HTS (AID 1117346;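 active = compounds that lower survival of DLD-1 colon cancer cells in the luminescence readout, no cutoff given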); conditions: DLD-1 viability, CellTiter-Glo luminescence; at 20 µM (top of the series)
# [10] = test system: Aerobactin synthetase IucA (Klebsiella pneumoniae, hypervirulent); assay: IucA enzyme inhibition, biochemical, LOPAC library, absorbance readout (AID 1346212; call rule not given here;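 note: 100% = no compound wells and 0% = no enzyme wells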); conditions: IucA enzyme assay, absorbance (OD) readout; stronger effect = lower value;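 tested at 8 µM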
# [11] = survival rescue of mitochondrial mutant cells in low glucose, primary screen, MELAS cybrids, Rieske KO mouse fibroblasts, CellTiter-Glo (AID 1508586;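 active = mean z-score across replicates of 1.96 or higher in either the MELAS or the Rieske mutant cell line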;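 note: z relative to plate mean and SD of compound and empty wells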)
# [12] = viability rescue of complex I mutant cybrids, primary screen, cell-based, galactose medium, ATP luminescence (AID 1645843); conditions: complex I mutant cybrid cells, 72 h, stronger effect = higher value;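 note: positive z means more ATP and so rescue of galactose-driven cybrid death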
# [13] = differential killing of epithelial or mesenchymal cells, primary screen, imaging, PC-3E GFP, TEM4-18 mCherry, co-culture (AID 1345086;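 active = compounds killing one labelled cell type while sparing the other, by normalised counts and ratio limits, not self-fluorescent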;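 note: cells exposed to compound for 72 h before imaging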;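 for red/green cell ratio (normalised): normalised mesenchymal count divided by normalised epithelial count so high means epithelial killing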); conditions: imaging cell counts, at 1 µM
# [14] = sensitizers of A549 cells to miR-34 induction, primary screen, imaging, A549 dox-inducible miR-34, nuclei and caspase counts (AID 1347080;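 active = compounds whose cell count with miR-34 switched on is under 0.7 times the count with it off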); conditions: A549 miR-34 inducible, Hoechst nuclei count, 48 h
# [15] = target: NAD(+) hydrolase SARM1 (Homo sapiens) (UniProt Q6SZW1); assay: SARM1 TIR NADase inhibitors, cell lysate, NAD-Glo luminescence (AID 1508614;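 active = compound whose remaining NAD level is above about 45 nM, limit read from the data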;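 note: higher remaining NAD means stronger inhibition of SARM1 NADase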); conditions: SAM-TIR HEK293T lysate NADase, at 1 µM, stronger effect = higher value
# Sequence of NAD(+) hydrolase SARM1 (Homo sapiens) (Q6SZW1 whole entry, looked up, the tested form may be a part): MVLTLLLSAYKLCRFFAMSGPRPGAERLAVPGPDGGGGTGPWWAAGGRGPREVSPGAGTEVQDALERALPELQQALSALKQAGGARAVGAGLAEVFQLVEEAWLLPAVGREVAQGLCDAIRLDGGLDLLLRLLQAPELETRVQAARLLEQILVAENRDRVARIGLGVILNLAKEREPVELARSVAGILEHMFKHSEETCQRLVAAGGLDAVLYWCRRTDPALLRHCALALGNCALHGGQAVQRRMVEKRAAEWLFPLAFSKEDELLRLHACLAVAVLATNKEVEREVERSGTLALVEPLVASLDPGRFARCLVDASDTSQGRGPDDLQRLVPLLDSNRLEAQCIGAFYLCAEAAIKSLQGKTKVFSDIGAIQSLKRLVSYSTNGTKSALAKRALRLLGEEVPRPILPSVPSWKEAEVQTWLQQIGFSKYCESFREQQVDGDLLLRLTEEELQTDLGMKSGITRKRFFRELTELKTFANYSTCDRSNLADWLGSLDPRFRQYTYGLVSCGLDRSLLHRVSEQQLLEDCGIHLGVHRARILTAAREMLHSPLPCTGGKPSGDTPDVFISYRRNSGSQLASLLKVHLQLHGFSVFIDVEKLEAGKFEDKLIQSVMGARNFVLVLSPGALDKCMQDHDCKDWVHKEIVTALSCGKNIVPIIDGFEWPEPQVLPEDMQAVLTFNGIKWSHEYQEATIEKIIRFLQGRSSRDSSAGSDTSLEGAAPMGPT
# [16] = target: Mitogen-activated protein kinase 7 (Homo sapiens) (UniProt Q13164); assay: ERK5 transactivation activators in reporter cells, primary screen, cell-based, HTS (AID 1508626;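 active = luciferase signal above three times the same-plate solvent-only control wells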;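 note: luciferase driven by Gal4-ERK5 fusion binding five Gal4 sites before minimal TATA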); conditions: HeLa Gal4-ERK5 transactivation, 18 h, at 5 µM, stronger effect = higher value
# Sequence of Mitogen-activated protein kinase 7 (Homo sapiens) (Q13164 whole entry, looked up, the tested form may be a part): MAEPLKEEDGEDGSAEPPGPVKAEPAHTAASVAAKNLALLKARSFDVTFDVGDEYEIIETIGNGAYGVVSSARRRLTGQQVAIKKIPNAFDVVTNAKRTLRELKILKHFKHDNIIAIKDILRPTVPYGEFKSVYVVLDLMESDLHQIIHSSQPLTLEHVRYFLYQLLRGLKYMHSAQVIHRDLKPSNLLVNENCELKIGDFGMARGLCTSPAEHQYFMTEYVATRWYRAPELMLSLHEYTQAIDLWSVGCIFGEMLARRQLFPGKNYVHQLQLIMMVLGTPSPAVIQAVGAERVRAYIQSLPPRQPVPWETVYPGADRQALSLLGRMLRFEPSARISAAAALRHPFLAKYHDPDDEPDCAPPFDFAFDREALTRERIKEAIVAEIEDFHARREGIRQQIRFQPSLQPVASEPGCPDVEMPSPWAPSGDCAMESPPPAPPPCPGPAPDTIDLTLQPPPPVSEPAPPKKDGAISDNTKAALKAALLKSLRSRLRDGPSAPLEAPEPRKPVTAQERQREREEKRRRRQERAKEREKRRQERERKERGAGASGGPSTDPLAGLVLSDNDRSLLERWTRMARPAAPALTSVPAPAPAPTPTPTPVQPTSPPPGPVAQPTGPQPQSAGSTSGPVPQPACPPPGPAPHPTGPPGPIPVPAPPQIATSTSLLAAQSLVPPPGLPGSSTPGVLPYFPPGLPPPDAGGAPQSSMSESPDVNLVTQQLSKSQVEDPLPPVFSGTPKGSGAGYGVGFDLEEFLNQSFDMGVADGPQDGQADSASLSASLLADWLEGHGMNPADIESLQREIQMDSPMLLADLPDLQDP
# [17] = hESC survival regulators, cell-based (AID 493140; call rule not given here;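 note: cells exposed to compounds for four days before counting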); conditions: human embryonic stem cell survival screen; stronger effect = higher value
# [18] = MELAS cybrid survival, CellTiter-Glo 48 h, stronger effect = higher value
# [19] = Rieske KO mouse fibroblast survival, CellTiter-Glo 72 h
# [20] = measured here: relative caspase fold change +Dox/-Dox
# [21] = measured here: total cells with miR-34 induction, stronger effect = lower value
# [22] = measured here: total cells without miR-34 induction
smiles,measurement,setting,value
c1ccc(C2CC2)c(OCC2=NCCN2)c1,parasite load remaining,[1],45.2% (inactive)
same,viability,[1],96.5%
same,nuclear beta-catenin stimulation,[2]; at 10 µM,1.3% (inactive)
same,nuclear beta-catenin stimulation,"[2]; stimulation, at 2 µM",0.6%
same,insulin secretion stimulation,[3],-0.5% (inactive)
same,viability decrease,[4],-54.5% (inactive)
same,tube area decrease,[5],-3.7% (inactive)
same,GLP1 secretion stimulation,[6],10.4% (inactive)
same,inhibition of viability,[7],5.23% (inactive)
same,viability decrease (inhibition),[8],7% (inactive)
same,viability decrease (inhibition),[9],-2.1% (inactive)
same,remaining activity,[10],98% (inactive)
same,z-score,[11]; [18],-0.68 (inactive)
same,z-score,[11]; [19],-0.25
same,z-score,[12],-0.075 (inactive) and 0.06 (inactive) and 0.195 (inactive)
CCOC(=O)CC(SP(=S)(OC)OC)C(=O)OCC (stereo not drawn),nuclear beta-catenin stimulation,[2]; at 10 µM,1% (inactive)
same,nuclear beta-catenin stimulation,"[2]; stimulation, at 2 µM",-0.1%
same,insulin secretion stimulation,[3],-1.5% (inactive)
same,viability decrease,[4],-29.7% (inactive)
same,tube area decrease,[5],18% (inactive)
same,GLP1 secretion stimulation,[6],0.7% (inactive)
same,inhibition of viability,[7],-0.33% (inactive)
same,viability decrease (inhibition),[8],27% (inactive)
same,viability decrease (inhibition),[9],-18% (inactive)
same,red/green cell ratio (normalised),[13]; actives lie on both sides,1.05 (inactive)
same,normalised cell number,[13]; measured here: epithelial PC-3E GFP cell survival,1.11
same,normalised cell number,[13]; measured here: mesenchymal TEM4-18 mCherry cell survival,1.16
same,fold change,[14]; stronger effect = lower value,0.857 (inactive)
same,fold change,[14]; [20],0.964
same,cell count,[14]; [21],7400
same,cell count,[14]; [22],8640
same,remaining NAD,[15],10 nM (inactive)
same,luciferase signal,[16],52 AU (inactive)
CC(=O)[C@H]1CC[C@H]2[C@@H]3CC[C@H]4C[C@H](O)CC[C@]4(C)[C@H]3C(=O)C[C@]12C,survival,[17],20.1 (inactive)
same,parasite load remaining,[1],70.8% (inactive)
same,viability,[1],72.4%
same,nuclear beta-catenin stimulation,[2]; at 10 µM,0.5% (inactive)
same,nuclear beta-catenin stimulation,"[2]; stimulation, at 2 µM",-0.7%
same,insulin secretion stimulation,[3],3.1% (inactive)
same,viability decrease,[4],28% (inactive)
same,tube area decrease,[5],-23.1% (inactive)
same,GLP1 secretion stimulation,[6],-1.7% (inactive)
same,inhibition of viability,[7],41.1% (inactive)
same,viability decrease (inhibition),[8],67.8% (active)
same,viability decrease (inhibition),[9],19.9% (inactive)
same,remaining activity,[10],112% (inactive)
same,fold change,[14]; stronger effect = lower value,1.12 (inactive) and 0.844 (inactive)
same,fold change,[14]; [20],0.8 and 0.773
same,cell count,[14]; [21],11000 and 8700
same,cell count,[14]; [22],9770 and 10300
same,z-score,[11]; [18],0.566 (inactive)
same,z-score,[11]; [19],0.0524
same,z-score,[12],-0.315 (inactive)
CCCN1CCC[C@@H]2Cc3nc(N)ncc3C[C@H]21,nuclear beta-catenin stimulation,[2]; at 10 µM,4.8% (inactive)
same,nuclear beta-catenin stimulation,"[2]; stimulation, at 2 µM",-0.2%
same,insulin secretion stimulation,[3],-0.2% (inactive)
same,viability decrease,[4],-24.3% (inactive)
same,tube area decrease,[5],-0.4% (inactive)
same,GLP1 secretion stimulation,[6],-2.2% (inactive)
same,inhibition of viability,[7],-3.2% (inactive)
same,viability decrease (inhibition),[8],-4.6% (inactive)
same,viability decrease (inhibition),[9],-14.6% (inactive)
same,remaining activity,[10],118% (inactive)
same,fold change,[14]; stronger effect = lower value,0.958 (inactive)
same,fold change,[14]; [20],2.12
same,cell count,[14]; [21],9790
same,cell count,[14]; [22],10200
same,z-score,[12],0.925 (inactive)
